{"source": "PubChem BioAssay (NCI)", "note": "Compounds without any hit were thinned out: in the full panel of roughly 83,000, 20% have a hit.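 How to read the values: 0–100, growth inhibition (40 = 60% inhibited); 0, no net growth; -100 to 0, cell death (-40 = 40% of starting cells died; -100 = all dead).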 Unmarked numbers belong to inactive results. Active and inactive are the calls of the source. Rule for the calls: active = growth percent below 10; inactive = the rest."}
{"tested_on": "COLO 205 colon", "test": "NCI-60 one-dose screen, 48 h (100 = growth as untreated, 0 = no growth, -100 = all killed)", "conditions": "10 µM unless noted"}
{"smiles": "Nc1cc2nc3ccccc3sc-2cc1=O", "growth": "104%"}
{"smiles": "COc1ccc(C(=O)/C=C/c2c(Cl)c3c(c(OC)c2Cl)OCC(=O)N3)cc1", "growth": "62.1%"}
{"smiles": "COc1cc(NCCCCN=C(N)NC(N)=NC(C)C)c2ncccc2c1", "growth": "-18.5% (active)"}
{"smiles": "CC/C=C\\C[C@H](F)C/C=C1/C(=O)C=C[C@@H]1C/C=C\\CCCC(=O)OC", "growth": "-28.1% (active)"}
{"smiles": "C=C(CN1CCN(c2cccc(C(F)(F)F)n2)CC1)c1ccc(C(=O)Nc2ccccc2N)cc1", "growth": "1.41% (active)"}
{"smiles": "Cn1cc(-c2csc(-c3cn(C)c4ncccc34)n2)c2ccccc21", "growth": "-7.52% (active)"}
{"smiles": "COc1ccc2nc3cc(Cl)ccc3c(N3CCN(c4nccc(Nc5ccc(Cl)cc5)n4)CC3)c2c1", "growth": "95.7%"}
{"smiles": "CCN(CC)CCCC(C)N/C(=C1\\C(=O)NC(=O)\\C1=C(/NC(C)CCCN(CC)CC)c1cccc(OC)c1)c1cccc(OC)c1", "note": "(stereo not drawn)", "growth": "-62.9% (active)"}
{"smiles": "CC(=O)C1=C(O)C=C2Oc3c(C(=O)/C=C/c4ccccc4)c(O)c(C)c(O)c3[C@]2(C)C1=O", "growth": "40.4%"}
{"smiles": "O=C1/C(=C/c2ccc(Cl)c(Cl)c2)CN(C(=O)CCN2CCC(=NO)CC2)C/C1=C\\c1ccc(Cl)c(Cl)c1", "growth": "-84.6% (active)"}
{"smiles": "CCOC(=O)/C=C/C(=O)[C@H](CC(C)C)NC(=O)[C@H](Cc1ccccc1)NC(=O)OCc1ccccc1", "growth": "67.5%"}
{"smiles": "Cc1cc2cc3cc(C)c(N(C)C)cc3[n+](C)c2cc1N(C)C", "growth": "-19.2% (active)"}
{"smiles": "COC(=O)[C@@H]1CC[C@]2(C)[C@H](CC[C@@H]3O[C@@]32C)[C@@]1(C)CC(=O)c1ccoc1", "growth": "113%"}
